The sample as a whole holds a higher share of hits than the screen did.
GPR32 ag – agonists of human resolvin D1 receptor DRV1 (GPR32); O75388; AID 1346428; CHO-K1 GPR32 beta-arrestin PathHunter luminescence, 90 min; zero percent set by DMSO-only wells; 48,000 compounds, 2.5% hits; activation, % at 76.9 µM;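 active means activation of at least 60% and not above a set upper limit, about 1 call in 100 departs from these limits; inconclusive means activation of 40% to 60%, or above that upper limit; inactive means activation under 40%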; further: 0% is about no effect
Target sequence (O75388 whole entry, looked up): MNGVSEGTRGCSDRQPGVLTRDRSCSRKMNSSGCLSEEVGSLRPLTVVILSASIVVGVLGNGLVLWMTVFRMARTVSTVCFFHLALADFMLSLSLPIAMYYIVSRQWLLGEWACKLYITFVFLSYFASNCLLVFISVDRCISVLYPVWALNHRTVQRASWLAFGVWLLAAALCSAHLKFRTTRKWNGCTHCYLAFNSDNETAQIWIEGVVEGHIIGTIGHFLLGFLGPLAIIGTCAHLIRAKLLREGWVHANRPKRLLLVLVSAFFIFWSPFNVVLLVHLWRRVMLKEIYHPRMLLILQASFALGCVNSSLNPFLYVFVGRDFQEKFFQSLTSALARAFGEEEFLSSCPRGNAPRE
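Using DMSO wells as EC0, agonist-induced signal was taken as chemiluminescence from beta-Gal reconstituted upon beta-arrestin recruitment to GPR32 in CHO-K1 cells after 90 min compound treatment.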
UDG counterscr – counter-screen for AID inhibitors: uracil-DNA glycosylase inhibition. FRET deamination/UDG coupled assay, UDG read, 4 h. Potency, µM (doses to about 115 µM), without a hit: top-dose activity change, negative = inhibition, hits mostly inhibitors. 91,000 compounds, 0.14% hits; further: potency means the concentration at half of the fitted maximal effect; on the % scale 0 is the no-effect control and ±100 the full control effect; nearly all actives have a fitted effect of over 65% in size
AID inhibitor – blocks human AID cytidine deaminase activity | Q9GZX7 | AID deamination FRET fluorescence, UDG-coupled, 4 h | Potency, µM (titrated, usually from 115 µM), most hits filed as inhibitors | 91,000 compounds, 0.32% hits | AID 1347428; further: potency means the concentration at half of the fitted maximal effect; on the % scale 0 is the no-effect control and ±100 the full control effect; nearly all actives have a fitted effect of over 25% in size
Target sequence (Q9GZX7 whole entry, looked up): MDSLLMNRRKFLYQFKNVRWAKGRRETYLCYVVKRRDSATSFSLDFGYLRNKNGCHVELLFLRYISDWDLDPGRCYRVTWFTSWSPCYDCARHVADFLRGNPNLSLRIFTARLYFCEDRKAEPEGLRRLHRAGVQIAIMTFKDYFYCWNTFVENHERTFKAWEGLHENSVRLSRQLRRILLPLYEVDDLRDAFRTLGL
An asterisk follows results filed as active; [ ] = another dose, or the depositor's remark. Unless noted, the call rests on the fitted dose curve; in most records, active means well fitted curve in the direction sought with a large enough effect; inconclusive means small, poorly fitted or top-dose-only effect, or another doubt; inactive means no such curve, though single readings can be large; an effect the other way counts as inactive or inconclusive.

How did Cc1ccc(C(=O)C(C)C(=O)c2ccc(C)cc2)cc1 do in these assays?
UDG counterscr: 2%; AID inhibitor: inactive

How did CC(Sc1nnc2c(Cl)cc(C(F)(F)F)cn12)C(=O)c1cccc(Cl)c1 (configuration not stated) do in these assays?
UDG counterscr: 0%; AID inhibitor: inactive

What do the screens show for `CCN(c1ccccc1)S(=O)(=O)c1nnc(NC(=O)c2cccs2)s1`?
GPR32 ag: 49; UDG counterscr: 0%[57.5 µM]; AID inhibitor: inactive

What do the screens show for `COc1ccc(-c2c3c(=O)n(C)c(=O)n(C)c3c3n2-c2ccccc2NC3c2ccccc2OC)cc1` (configuration not stated)?
GPR32 ag: -17; UDG counterscr: 79µM*; AID inhibitor: inconclusive

What do the screens show for `Cc1ccc(C)c(N2CCN(C(=O)c3cn(CC(C)C)c(=O)c4c3c3ccccc3n4C)CC2)c1`?
GPR32 ag: -10; UDG counterscr: inconclusive; AID inhibitor: 28µM*

Results for CC1=C(C(=O)OC2CCCC2)C(c2c(Cl)cccc2Cl)CC(=O)N1 (configuration not stated) ?
GPR32 ag: 82*; UDG counterscr: -4%; AID inhibitor: inactive

Results for CCC(=O)N1CCN(c2nc(-c3ccco3)c3c(c2C#N)CC(C)(C)SC3)CC1 ?
UDG counterscr: -7%; AID inhibitor: inactive

What do the screens show for `COc1cccc(C(=O)Nc2cccc(-c3nncn3C)c2)c1`?
UDG counterscr: -9%; AID inhibitor: inactive

How did COc1ccc(OCC(=O)N(Cc2ccc(C)o2)C2CCS(=O)(=O)C2)cc1 (configuration not stated) do in these assays?
GPR32 ag: -23; UDG counterscr: -1%; AID inhibitor: inactive

Results for N#Cc1ccc(C(=O)/C=C/c2ccc3c(c2)OCCO3)cc1 ?
UDG counterscr: 1%; AID inhibitor: inactive

What do the screens show for `O=C(Nc1ccc(-c2cn3cccnc3n2)cc1)c1cc(Br)ccc1Cl`?
GPR32 ag: 83*; UDG counterscr: -12%; AID inhibitor: inactive

Results for COc1ccc2nc(NC(=O)c3nc(S(=O)(=O)Cc4ccccc4)ncc3Cl)sc2c1 ?
GPR32 ag: -18; UDG counterscr: 4%; AID inhibitor: inactive

How did N#Cc1c2n(c(=O)n(CCOc3ccccc3F)c1=O)CCC2 do in these assays?
UDG counterscr: 6%; AID inhibitor: inactive

How did O=S(=O)(Nc1ccc(O)c(Sc2nc3ccccc3s2)c1)c1cc(Cl)ccc1Cl do in these assays?
GPR32 ag: 13; UDG counterscr: -19%[57.5 µM]; AID inhibitor: inactive

How did Cc1cc(C)cc(NC(=O)c2cccc(C(=O)Nc3cc(C)cc(C)c3)c2)c1 do in these assays?
GPR32 ag: -1; UDG counterscr: -14%; AID inhibitor: inactive

Results for CC1=C(C(=O)OC2CCCC2)C(c2cccc(Cl)c2Cl)CC(=O)N1 (configuration not stated) ?
GPR32 ag: 83*; UDG counterscr: 3%; AID inhibitor: inactive

What do the screens show for `Cc1ccc(NS(=O)(=O)c2ccc(-n3cccn3)cc2)cc1Cl`?
GPR32 ag: 73*; UDG counterscr: -2%; AID inhibitor: inactive

What do the screens show for `COc1ccc(C(=O)c2sc3nc(-c4ccc(F)cc4)ccc3c2N)cc1`?
GPR32 ag: 98*; UDG counterscr: -5%; AID inhibitor: inactive

What do the screens show for `CCCN(CC)c1ccc(C(=O)NCC(=O)NCC(F)(F)F)cc1`?
UDG counterscr: -4%; AID inhibitor: inactive

How did Cc1cccc(C(=O)Nc2nc3c(s2)CCCC3)c1 do in these assays?
GPR32 ag: -12; UDG counterscr: 2%[57.5 µM]; AID inhibitor: inconclusive

Results for COc1cccc(CNCCSc2nnnn2C)c1OCc1ccc(F)cc1 ?
GPR32 ag: 81*; UDG counterscr: -8%; AID inhibitor: inactive

What do the screens show for `COc1cc(/C=N/O)c(Br)cc1O`?
UDG counterscr: 2%; AID inhibitor: inactive

Results for COc1ccc(NC(=O)c2cnc(SC)nc2-c2ccccc2)cc1OC ?
UDG counterscr: 7%; AID inhibitor: inactive

How did COc1cccc(CNC(=O)c2ccc(C(F)(F)F)cc2)c1 do in these assays?
UDG counterscr: 1%; AID inhibitor: inactive

Results for COc1cccc(NC(=O)CC2C(=O)OCCN2Cc2ccccc2)c1 (configuration not stated) ?
GPR32 ag: 5; UDG counterscr: -6%[57.5 µM]; AID inhibitor: inactive

Results for O=C(CN1CCN(Cc2ccc(F)cc2Cl)C1=O)NCCc1ccc(Cl)cc1 ?
GPR32 ag: 44; UDG counterscr: -12%; AID inhibitor: inactive

Results for Cc1nn(-c2ccc(F)cc2)c(-n2cccc2)c1C(=O)NCCCN1CCN(c2ccccc2F)CC1 ?
GPR32 ag: 110*; UDG counterscr: -11%; AID inhibitor: inactive

What do the screens show for `O=C(CCSc1ccc(F)cc1)Nc1ccc(N2CCOCC2)cc1`?
UDG counterscr: -4%; AID inhibitor: inactive

How did CCOC(=O)N1CCN(C(=O)c2cc3occc3n2Cc2ccccc2F)CC1 do in these assays?
UDG counterscr: 0%; AID inhibitor: inactive

What do the screens show for `COc1ccc(C(=O)OCCOc2ccc(C#N)cc2)cc1F`?
UDG counterscr: 7%; AID inhibitor: inactive

What do the screens show for `O=C(/C=C/Nc1ccc(Cl)cc1)C(F)(F)F`?
UDG counterscr: 8%; AID inhibitor: inactive

Results for Cc1oc2ccc(O)c(CN3CCN(C)CC3)c2c1C(=O)Nc1ccc(C(C)C)cc1 ?
GPR32 ag: -7; UDG counterscr: inconclusive; AID inhibitor: inactive

How did Cc1ccc(NC(=O)C2CC2)cc1NC(=O)C1(C)CC1(Cl)Cl (configuration not stated) do in these assays?
UDG counterscr: -7%; AID inhibitor: inactive

How did O=C(NCCN1CCOCC1)c1nn(-c2ccccc2)c(=O)c2ccccc12 do in these assays?
UDG counterscr: 5%; AID inhibitor: inactive

How did CCOC(=O)c1sc(NC(=O)c2ccc(F)c(S(=O)(=O)N3CCCCC3)c2)cc1C do in these assays?
UDG counterscr: 3%; AID inhibitor: inactive

What do the screens show for `O=S(=O)(Nc1ccc(F)cc1F)c1ccc(-n2cccn2)cc1`?
GPR32 ag: 75*; UDG counterscr: -4%; AID inhibitor: inactive

How did CC(=O)c1ccc(NS(=O)(=O)c2ccc3c(c2)NC(=O)CCS3)cc1 do in these assays?
GPR32 ag: -10; UDG counterscr: 8%; AID inhibitor: inactive

Results for COc1ccc(/C=C/C(=O)Nc2nc(-c3cccs3)ns2)cc1 ?
GPR32 ag: 14; UDG counterscr: 2%[57.5 µM]; AID inhibitor: inactive

What do the screens show for `CCc1cccc(NS(=O)(=O)c2ccc(-n3cccn3)cc2)c1`?
GPR32 ag: 86*; UDG counterscr: -5%; AID inhibitor: inactive

How did CCCCCCCC/C=C\CCCCCCCC(=O)NCCc1ccc(O)c(O)c1 do in these assays?
GPR32 ag: -8; UDG counterscr: -19%; AID inhibitor: inconclusive
